# In PubChem BioAssay AID504604 (National Center for Advancing Translational Sciences (NCATS), 2011):
# Active and inactive are the calls of the source. Calls follow the shape of the dose curve; as a rule, active = well fitted inhibition curve with a large enough effect; inconclusive = small, poorly fitted or top-dose-only effect; inactive = flat fitted curve, though single readings scatter.
# Assay: Quantitative high throughput screen to test activity of anti-malarial compounds in the Dd2 strain of Plasmodium Falciparum
# Settings: P. falciparum Dd2 in RBCs, SYBR Green growth, 72 h
# From the text: NIH Molecular Libraries Probe Production Network [MLPCN] NIH Chemical Genomics Center [NCGC] MLPCN Grant: R21 NS059500 Assay Provider: David Fidock and Eric Ekland, Columbia University The goal of this screen is to measure the ability of a set of anti-malarial compounds to inhibit the Dd2 strain of P. falciparum. These compounds have been screened in a delayed death phenotype assay and have been identified as inhibitors of the delated death phenotype, by inhibiting the development of the apicoplast in the malarial parasite Plasmodium falciparum (described below) The biochemical processes that make this organelle essential for erythrocytic stage parasites are not well understood. However, antibiotics, such as azithromycin and tetracycline, which target the apicoplast translational machinery, have a potent antimalarial effect. […] We have developed a cell-based assay that measures parasite growth based on the expression of an integrated copy of a firefly luciferase reporter. To detect small molecules that cause this 'delayed death' phenotype, erythrocytes infected with the luciferase-expressing parasites were incubated with compounds for either one or two generations, corresponding to 48 and 96 hours, respectively. […] Growth inhibition is detected by a decrease in luciferase activity […]
row,Compound,Potency
1,COc1ccc(COC[C@H](C)N2C[C@@H](C)[C@H](CN(C)S(=O)(=O)c3ccc(F)cc3)OCCCC[C@H](C)Oc3ccc(NC(=O)Nc4ccccc4)cc3C2=O)cc1,0.0142 µM (active)
2,C[C@@H]1CN([C@@H](C)CO)C(=O)c2cc(NC(=O)Nc3ccccc3)ccc2O[C@@H](C)CCCCO[C@H]1CN(C)C(=O)Oc1ccccc1,8.96 µM (active)
